Compounds with a hit are over-represented: about 2.4% of the library has one in this group of screens.
A3G deaminase – APOBEC3G (human) deaminase inhibition; AID 493012; inhibition, % at 20 µM; actives 0.28% (n = 330,000); recombinant A3G, ssDNA deamination FAM/TAMRA fluorescence;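 active = inhibition of at least 40% at 20 µM, with no more than 30% in the related APOBEC3A deaminase screen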;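 also: plate controls were DMSO wells with A3G for no effect and wells lacking A3G enzyme for full effect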
Target sequence (Q9HC16 whole entry, looked up): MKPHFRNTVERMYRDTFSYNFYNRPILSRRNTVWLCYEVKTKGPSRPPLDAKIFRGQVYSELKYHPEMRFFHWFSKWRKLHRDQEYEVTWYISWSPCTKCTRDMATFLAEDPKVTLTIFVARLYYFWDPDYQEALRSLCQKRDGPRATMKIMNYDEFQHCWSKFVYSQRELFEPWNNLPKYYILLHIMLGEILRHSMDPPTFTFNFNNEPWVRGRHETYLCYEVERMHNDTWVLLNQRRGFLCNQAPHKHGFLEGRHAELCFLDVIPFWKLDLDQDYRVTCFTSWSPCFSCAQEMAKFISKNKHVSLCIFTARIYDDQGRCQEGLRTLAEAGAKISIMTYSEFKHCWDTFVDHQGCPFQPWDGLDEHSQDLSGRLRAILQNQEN
APOBEC3A inh – blocks human APOBEC3A ssDNA deamination; recombinant A3A, FAM/TAMRA ssDNA deamination fluorescence; actives 0.41% (n = 330,000); AID 493011; inhibition, % at 20 µM;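 active = at least 40% inhibition at 20 µM here, with at most 30% in a related deaminase screen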;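 also: plate controls were A3A with DMSO for no effect and wells lacking A3A enzyme for full effect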
PfM18AAP inh – blocks P. falciparum M18 aspartyl aminopeptidase; recombinant PfM18AAP, H-Glu-NHMec fluorogenic cleavage; inhibition, % at 7.35 µM; actives 1.2% (n = 290,000);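 active = inhibition above the campaign mean inhibition over all tested compounds plus 3 SD, cut at about 28% in these data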;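 also: 0% = plate median of test compound wells and 100% = 2 mM ZnCl2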
Yeast superoxide – lowers age-related superoxide in aged yeast cells; S. cerevisiae aged cells, superoxide DHE fluorescence; active compounds read low; superoxide response (% of plate mean), % at 10 µM; actives 0.18% (n = 330,000); AID 2690;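 active = superoxide response under a set limit, about three screen SD below normal, cut at about 65% in these data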;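 also: yeast aged for seven days with compound at 30 °C before DHE staining; 100% = average MFI of all compound-treated wells on the plate with controls excluded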
PfGluPho inh – PfG6PD (Plasmodium falciparum) enzyme inhibition; inhibition, % at 20 µM; AID 504690; actives 0.78% (n = 350,000); PfGluPho enzyme, NADPH resazurin-diaphorase fluorescence;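 active = inhibition reaching at least a set limit at 20 µM in the primary screen, cut at about 59% in these data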;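 also: 0% = DMSO wells with substrate and 100% = DMSO wells lacking glucose-6-phosphate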
Active calls of the source: *.

What do the screens show for `COc1ccc(CC(=O)NNC(=O)c2cnccn2)cc1`?
A3G deaminase: -3; APOBEC3A inh: 1; PfM18AAP inh: 29*; Yeast superoxide: 104; PfGluPho inh: -11

Results for O=c1c2ccccc2cnn1Cc1n[nH]c(=S)n1-c1cc(Cl)cc(Cl)c1 ?
A3G deaminase: 16; APOBEC3A inh: -4; PfM18AAP inh: 30*; Yeast superoxide: 145; PfGluPho inh: 36

How did COc1ccc(C(=O)NC(=S)Nc2cccnc2)cc1[N+](=O)[O-] do in these assays?
A3G deaminase: -2; APOBEC3A inh: 3; PfM18AAP inh: -4; Yeast superoxide: 48*; PfGluPho inh: -3

How did CCCNC(=O)C1CCN(S(=O)(=O)c2ccc3[nH]c(=O)ccc3c2)CC1 do in these assays?
A3G deaminase: -9; APOBEC3A inh: -5; PfM18AAP inh: -1; Yeast superoxide: 100; PfGluPho inh: -13

Results for CC(C)(C)c1nnc(N/N=C/c2ccccc2O)n(N)c1=O ?
A3G deaminase: -13; APOBEC3A inh: -1; PfM18AAP inh: 52*; Yeast superoxide: 109; PfGluPho inh: -15

Results for CC(C)(C)OC(=O)CN1C(=O)S/C(=C\c2ccc(-c3cccc(C(=O)O)c3)o2)C1=O ?
A3G deaminase: -11; APOBEC3A inh: 45*; PfM18AAP inh: 4; Yeast superoxide: 123

Results for COc1ccc(OCc2nnc3n2N=C(c2ccc(OC)cc2)CS3)cc1 ?
A3G deaminase: -5; APOBEC3A inh: -5; PfM18AAP inh: 3; Yeast superoxide: 108; PfGluPho inh: 14

What do the screens show for `CC(C)C1Nc2ccc(C(=O)NCc3ccco3)cc2NC1=O` (stereo unspecified)?
A3G deaminase: -8; APOBEC3A inh: -5; PfM18AAP inh: 30*; Yeast superoxide: 108; PfGluPho inh: 9

Results for CCOC(=O)COc1ccc2ccccc2c1/C=C/[N+](=O)[O-] ?
PfM18AAP inh: 37*; Yeast superoxide: 104; PfGluPho inh: 23

How did O=S(=O)(Nc1cc(S(=O)(=O)N2CCOCC2)ccc1NCC1CCCO1)c1ccc(F)cc1 (stereo unspecified) do in these assays?
A3G deaminase: -2; APOBEC3A inh: -1; Yeast superoxide: 93; PfGluPho inh: -1

How did COC(=O)c1sc2cc(=O)n(-c3cccc(C(F)(F)F)c3)nc2c1O do in these assays?
A3G deaminase: -8; APOBEC3A inh: -4; PfM18AAP inh: 31*; Yeast superoxide: 113; PfGluPho inh: 1

Results for CN(C)c1ccc(CNC(=O)c2cc(S(=O)(=O)N3CCOCC3)cn2C)cc1 ?
A3G deaminase: -4; APOBEC3A inh: -3; PfM18AAP inh: 11; Yeast superoxide: 104; PfGluPho inh: 13

What do the screens show for `O=C(CNc1cc(S(=O)(=O)N2CCOCC2)ccc1NCC1CCCO1)Nc1cccc(F)c1` (stereo unspecified)?
A3G deaminase: -5; APOBEC3A inh: -4; PfM18AAP inh: 29*; Yeast superoxide: 76; PfGluPho inh: 11

Results for O=C1S/C(=C\c2ccc(N3CCOCC3)o2)C(=O)N1Cc1ccc(F)cc1 ?
A3G deaminase: -2; APOBEC3A inh: -7; PfM18AAP inh: 7; Yeast superoxide: 89; PfGluPho inh: 60*

Results for Cc1cc[n+](C2=C([O-])c3ccccc3C(=O)/C2=N\S(=O)(=O)c2cccs2)cc1C ?
A3G deaminase: -5; APOBEC3A inh: -1; PfM18AAP inh: 4; Yeast superoxide: 169; PfGluPho inh: 13

What do the screens show for `O=C(CSc1nc2ccccc2c(=O)[nH]1)c1ccc(O)cc1O`?
PfM18AAP inh: 1; PfGluPho inh: -4

What do the screens show for `c1ccc(C2=Nc3ccccc3OC2)cc1`?
A3G deaminase: -3; APOBEC3A inh: -5; PfM18AAP inh: 31*; Yeast superoxide: 96; PfGluPho inh: 7

What do the screens show for `S=C(c1ccc(-c2cccc(Cl)c2)o1)N1CCCCC1`?
A3G deaminase: -6; APOBEC3A inh: -10; PfM18AAP inh: 5; Yeast superoxide: 100; PfGluPho inh: 2

How did O=c1c(O)c(-c2ccc(O)cc2O)oc2cc(O)cc(O)c12 do in these assays?
PfM18AAP inh: 30*

Results for CC(O)CCC(=O)NNC1=CC(=O)CC(C)(C)C1 (stereo unspecified) ?
A3G deaminase: -8; APOBEC3A inh: -3; PfM18AAP inh: 1; Yeast superoxide: 121

How did Cc1cccc(-n2c(CNC(=O)c3cccc([N+](=O)[O-])c3C)n[nH]c2=S)c1 do in these assays?
A3G deaminase: 25; APOBEC3A inh: 0; PfM18AAP inh: 30*; Yeast superoxide: 105; PfGluPho inh: 30

What do the screens show for `Cn1c(=O)c2[nH]c(-c3ccccc3)nc2n(C)c1=O`?
PfM18AAP inh: 1

Screening results as filed in PubChem.
